# “And” between values parts separate entries of the source, which are not always exact repeats. Equal values may be shown once. About 83,000 compounds went through this panel and 20% of them were active in at least one assay; those are over-represented in the sample as a whole.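 Step 1: grow cells in 96-well plates. Step 2: add test compound at a single concentration. Step 3: incubate 48 h. Step 4: record percent growth.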 The source made the active and inactive calls. Rule for the calls: active = growth percent below 10; inactive = the rest.
# System: HL-60(TB) leukemia
# Test: NCI-60 one-dose screen, 48 h (100 = growth as untreated, 0 = no growth, -100 = all killed)
# Conditions: 10 µM unless noted
row,Structure (SMILES),growth
1,Nc1ncnc2nc(Br)[nH]c12,90.3% (inactive)
2,CCNCCCn1c2c(c3ccc(F)cc3c1=O)C(=O)c1cc(OC)cnc1-2,-25.5% (active)
3,O=C(Nc1ccc(-c2nc3cc4ccccc4cc3[nH]2)cc1)c1cccc(Br)c1,42.3% (inactive)
4,CCN1c2ccccc2C(Cl)(c2ccc(N(C)C)cc2)c2ccccc21,14% (inactive)
5,CN(C)C1CCN(Cc2ccc(NC(=O)c3cncc(C#Cc4cnc(N)c5ncccc45)c3)cc2C(F)(F)F)CC1,73.6% (inactive)
6,Cc1cc(N2CCCCC2)nc(N(CCCNc2ccnc3cc(Cl)ccc23)Cc2ccco2)n1,-43.6% (active)
7,Cc1c(-c2noc(-c3ccc([N+](=O)[O-])cc3)n2)no[n+]1[O-],102% (inactive)
8,CCOC(=O)C1=C(C)n2nc(CC#N)c(C#N)c2NC1c1ccc(Cl)cc1 (stereo not given),105% (inactive)
9,O=C1NC(c2ccc(F)cc2)N=C2C(c3ccccc3)=NOC12 (stereo not given),101% (inactive)
10,Brc1ccc2[nH]cc(-c3nonc3-c3c[nH]c4ccccc34)c2c1,67.3% (inactive)
11,CCCCCCOc1ccc(C2(Cl)c3ccccc3N(C)c3ccccc32)cc1,65.4% (inactive)
12,COc1cc(C(=O)c2ccc3c(c2)OCO3)cc(OC)c1OC,1.04% (active) and 22.6% (inactive)
13,Cc1ccc(S(=O)(=O)Nc2nc3ccccc3nc2Nc2ccc3nsnc3c2)cc1,45.4% (inactive) and 37.2% (inactive)
14,Cc1nc2ncccc2nc1Nc1ccc(S(=O)(=O)Nc2cncs2)cc1,109% (inactive)
15,C=C(C(N)=O)C(N)C(=O)O (stereo not given),104% (inactive)
16,O=c1[nH]c2ccccc2n1C1CCN(CCOc2ccccc2)CC1,50% (inactive)
17,COc1ccc2[nH]cc(/C=C3\C(=O)Nc4ccccc43)c2c1,-31.7% (active)
18,OCc1ncc(-c2ccccc2)s1,91.1% (inactive)
19,CCCCCCCCCCCCCCCCCCOc1ccccc1CC(=O)OCC[N+]1(C)CCCC1,22.9% (inactive)
20,OCC(O)C(O)CC1SCCS1 (stereo not given),46% (inactive)

row,Structure (SMILES),growth
1,Cn1cnc2c1c(=O)n(CCC(=O)Nc1ccc(F)cc1)c(=O)n2C,113% (inactive)
2,O=C1Nc2c(c(=O)n(-c3ccccc3)c3ccccc23)C(c2ccc(Cl)cc2)N1 (stereo not given),108% (inactive)
3,C#C[C@]1(O)CC[C@H]2[C@@H]3CC=C4c5nc(Nc6ccc(OC)cc6OC)sc5CC[C@]4(C)[C@H]3CC[C@@]21C,17.9% (inactive)
4,O=C1Nc2ccccc2/C1=C\c1c(-c2ccc(F)cc2)nc2ccccn12,70.3% (inactive)
5,COc1ccc(-c2nc3sc4c(c3c(=O)[nH]2)CCCC4)c2ccccc12,-24.7% (active)
6,O=c1c2sc3ccccc3c2nnn1-c1ccc(F)c(Cl)c1,73.7% (inactive)
7,Cc1cc(N=Nc2ccc(-c3ccc(N=Nc4ccc(O)c(C(=O)O)c4)cc3)cc2)c(N)c(N=Nc2ccc(C(=O)O)cc2)c1N,81% (inactive)
8,Cc1ccc(C(C(N)=O)C(C(N)=O)c2ccccc2)cc1 (stereo not given),84.7% (inactive)
9,Cc1cc(=O)[nH]c(N=Nc2c(O)[nH]c3ccccc23)n1,79.8% (inactive)
10,CN1C2CCC1CN(c1cnc(C(=O)Nc3cc(F)cc4cccnc34)cn1)C2,5.69% (active)
11,COc1ccc(SC2c3cc(OC)c(OC)cc3Oc3nc(N)c(C#N)c(N)c32)cc1 (stereo not given),-51.5% (active)
12,CC(C)(C)n1cc(-c2ccnc(NCCCNS(=O)(=O)c3ccc(F)cc3)c2)c(-c2cccc(F)c2)n1,38.2% (inactive)
13,Cc1cc(CCNC=O)c(C)c2c1sc1ccccc12,91.9% (inactive)
14,CCCCN1C(=O)c2cccc3c(-c4ccc5c(c4)ncn5C4CCCCC4)ccc(c23)C1=O,99.7% (inactive)
15,COc1ccc(S(=O)(=O)Nc2cc(/C=C\c3cc(OC)c(OC)c(OC)c3)cc(OC)c2OC)cc1,-42.1% (active)
16,NC(CSC(c1ccccc1)(c1ccccc1)c1ccccc1)C(=O)NCC(=O)O (stereo not given),55% (inactive)
17,CC(=O)Oc1c(Cl)c(Cl)c(Cl)c(Cl)c1Cl,82.2% (inactive)
18,COc1ccc(/C=C2\N=C3SC=C(N)N3C2=O)cc1,-40% (active)
19,O=C(Nc1ccc(Br)cc1)c1cc(Br)ccc1O,-18.4% (active) and -60% (active)
20,N#CC(C#N)=C/C=C/c1cccc([N+](=O)[O-])c1,-10.5% (active) and -9.74% (active)

# From PubChem BioAssay (NCI)
